The values that follow come from PubChem BioAssay.

A word on the inhibition: it is the change of the read-out against control, counted positive when it falls. A word on the remaining activity: it is the signal under treatment as a percentage of the control signal. As a reminder, the AC50 is the concentration giving half of the maximal activity seen. By IC50 is commonly meant the midpoint of a concentration-inhibition curve.

The structures appear in SMILES notation. “And” between values parts separate entries of the source, which are not always exact repeats. Identical values can stand only once. Records with an inconclusive call do not appear. The source made the active and inactive calls. Unless noted, the rule behind the calls is not given here.

Experiment [1] in a line: reducers of polyQ inclusions in PC12 cells, cell-based, NGF-treated PC12, GFPQ80 (AID 1614).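 Note: lower means fewer inclusions and 0 means no inclusions at all.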 The conditions noted are these: PC12 NGF-treated GFP-polyQ80 inclusion reduction.
The nature of experiment [2]: circadian clock period modulators, cell-based, LOPAC library, luminescence reporter (AID 2774).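 Note: values are relative to mean of DMSO wells on each plate.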 The conditions noted are these: circadian reporter cells, at 7 µM, actives lie on both sides.
The test system of experiment [3] is Hepatitis C virus NS3 helicase. Description: HCV NS3 helicase inhibitors, primary screen, biochemical, fluorescence polarization, LOPAC1280 library (AID 687035; in the data active = inhibition above about 37%). The following applies: Purified HCV NS3 helicase, Cy5-dT15 ssDNA binding fluorescence polarization; stronger effect = higher value; concentration not given here. A general note: Polarisation of emitted light reports the rotation of a fluorescent probe.

Experiment [4] in a line: Cy5 fluorescence quenching or enhancement artefacts, artefact control for HCV NS3 helicase inhibitor project, biochemical, LOPAC1280 (AID 687037). The conditions noted are these: Cy5-DNA-NS3h complex fluorescence interference counterscreen. On the technique in general: Counterscreens check selectivity or assay interference.
In experiment [5] the test system is Aerobactin synthetase IucA (Klebsiella pneumoniae). Description: IucA aerobactin synthetase inhibitors, biochemical, Tocris library, absorbance (AID 1345561).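 Note: 100% = enzyme without compound and 0% = no enzyme.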 The following applies: purified IucA enzyme assay, absorbance (OD) read-out; stronger effect = lower value;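 tested at 8 µM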.
Experiment [6] is described as follows: phospholipid biosynthesis inhibitors in animal cells, primary screen, cell-based, LOPAC library, screen 4 (AID 1347384). The conditions noted are these: phospholipid biosynthesis inhibition screen, at 10 µM.
Experiment [7] in a line: hESC survival regulators, cell-based (AID 493140).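 Note: cells exposed to compounds for four days before counting.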 The following applies: human embryonic stem cell survival screen; stronger effect = higher value.
Experiment [8] can be described thus: growth inhibition of DIPG glioma cells, dose response, cell-based, SU-DIPG-XVII, MIPE5.0, CellTiter-Glo, qHTS (AID 1347060; cut-off not given, nearly all actives have AC50 up to about 26 µM;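 for AC50: cells exposed to compound for 48 hours before viability readout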). The conditions noted are these: SU-DIPG-XVII viability, CellTiter-Glo ATP luminescence. Background: Cellular ATP, detected with luciferase, serves as a proxy for viable cell number.
Experiment [9] can be described thus: growth inhibition of DIPG glioma cells, dose response, cell-based, SU-DIPG-XIII, MIPE4.0, CellTiter-Glo, qHTS (AID 1347061; cut-off not given, nearly all actives have AC50 up to about 37 µM;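 note: cells exposed to compound for 48 hours before readout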). The following applies: SU-DIPG-XIII viability, CellTiter-Glo ATP luminescence.
Experiment [10] can be described thus: growth inhibition of DIPG glioma cells, dose response, cell-based, SU-DIPG-IV, MIPE4.0, CellTiter-Glo, qHTS (AID 1347063; cut-off not given, nearly all actives have AC50 up to about 30 µM;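 note: compound exposure lasted 48 hours before the viability readout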). The conditions noted are these: SU-DIPG-IV viability, CellTiter-Glo ATP luminescence.
Experiment [11] is described as follows: viability loss in pontine glioma line – cell-based, SU-DIPG-XXV, MIPE5.0, CellTiter-Glo, qHTS, dose response (AID 1347065; cut-off not given, nearly all actives have AC50 up to about 26 µM;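 note: cells exposed to compound for 48 hours before ATP readout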). The following applies: CellTiter-Glo ATP luminescence.
Experiment [12] is described as follows: JHH-DIPG-1 glioma cell viability, MIPE5.0 library, CellTiter-Glo luminescence, qHTS (AID 1347067; cut-off not given, nearly all actives have AC50 up to about 26 µM;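 note: cells exposed to compound for 48 hours before readout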). The following applies: JHH-DIPG-1 glioma viability, CellTiter-Glo ATP luminescence.
Experiment [13] is described as follows: SU-DIPG-XXV glioma cell viability, MIPE5.0 library, qHTS (AID 1347068; cut-off not given, nearly all actives have IC50 up to about 30 µM;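 for IC50: cells exposed to compound for 48 hours before viability readout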).
The nature of experiment [14]: SU-DIPG-VI glioma cell viability, MIPE4.0 library, CellTiter-Glo luminescence, qHTS (AID 1347066; cut-off not given, nearly all actives have AC50 up to about 30 µM;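 note: cells exposed to compound for 48 hours before readout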). The conditions noted are these: CellTiter-Glo ATP luminescence.
A short description of experiment [15]: LFS_MB_1R medulloblastoma cell growth inhibition, synergistic combos for chromothripsis tumors, cisplatin or BGB combos (AID 1671452; in the data active = inhibition above about 80%;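 note: cells exposed for 96 hours before readout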). The following applies: LFS_MB_1R medulloblastoma cells, stronger effect = higher value.
Experiment [16] can be described thus: CRL2098 osteosarcoma cell growth inhibition, synergistic combos for chromothripsis tumors, BGB or cisplatin IC20 combos (AID 1671454; in the data active = inhibition above about 80%;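 note: cells exposed for 96 h before readout; 0% = vehicle DMSO and 100% = killing by high DMSO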). The conditions noted are these: CRL2098 osteosarcoma cells, drug combinations, stronger effect = higher value.
A short description of experiment [17]: MDA-MB-436 breast carcinoma cell growth inhibition, synergistic combos for chromothripsis tumors, BGB or cisplatin combos (AID 1671458).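 Note: cells exposed for 96 hours; 0% = vehicle DMSO and 100% = killing by high DMSO.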 The conditions noted are these: MDA-MB-436 breast carcinoma growth inhibition, drug combinations, stronger effect = higher value.
A short description of experiment [18]: growth inhibition of BT084 medulloblastoma cells, cell-based, ICGC_MB145, cisplatin and BGB IC40 combos (AID 1671461; in the data active = inhibition above about 80%;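 note: cells exposed to drugs for 96 hours; 0% = vehicle DMSO and 100% = high DMSO full killing control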). The following applies: drug combinations, stronger effect = higher value.
Experiment [19] is described as follows: growth inhibition of RCMB18 medulloblastoma cells, cell-based, cisplatin and BGB IC40 combos (AID 1671462; in the data active = inhibition above about 80%;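 note: cells exposed to compound for four days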). The following applies: stronger effect = higher value.
Experiment [20] is described as follows: growth inhibition of CRL1545 osteosarcoma cells, cell-based, cisplatin and BGB IC20 combos (AID 1671464; in the data active = inhibition above about 80%;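 note: cells exposed to compound for 96 hours before readout; 0% = vehicle DMSO and 100% = high DMSO killing control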). The conditions noted are these: stronger effect = higher value.
Where [21] appears, read: measured here: combination with cisplatin, at 0.5 µM.

`O=C(O)c1cc(=O)c2ccccc2[nH]1` returned an inclusion score in experiment [1] of 2. Further, in experiment [2], the period change was 0.025 h (inactive). Further, in experiment [3], the inhibition is -6% (inactive). Also, the fluorescence ratio (interference) in experiment [4] was 1 (inactive). In addition, the remaining activity in experiment [5] is 94.6% (inactive). Also, the call in experiment [6] was inactive.

Consider `CN[C@H](CC(C)C)C(=O)N[C@H]1C(=O)N[C@@H](CC(N)=O)C(=O)N[C@H]2C(=O)N[C@H]3C(=O)N[C@H](C(=O)N[C@H](C(=O)O)c4cc(O)cc(O)c4-c4cc3ccc4O)[C@H](O)c3ccc(c(Cl)c3)Oc3cc2cc(c3O[C@@H]2O[C@H](CO)[C@@H](O)[C@H](O)[C@H]2O[C@H]2C[C@](C)(N)[C@H](O)[C@H](C)O2)Oc2ccc(cc2Cl)[C@H]1O`, for which the period change in experiment [2] was -0.05 h (inactive). Further, the survival in [7] is 13.8 (inactive). The inhibition in experiment [3] was -5% (inactive). The fluorescence ratio (interference) in experiment [4] was 1 (inactive). Further, the result in experiment [8], in experiment [9], in experiment [10], in experiment [11], in experiment [12] and in experiment [13] was inactive. In experiment [6], the call was inactive.

Regarding `Nc1ccn([C@@H]2O[C@H](CO)[C@@H](O)[C@H]2O)c(=O)n1`, the compound was classed as inactive in [9], in [11], in [14], in experiment [12] and in experiment [13].

For the compound `C[C@H]1O[C@@H](O[C@H]2[C@@H](O)C[C@H](O[C@H]3[C@@H](O)C[C@H](O[C@H]4CC[C@@]5(C)[C@H](CC[C@@H]6[C@@H]5C[C@@H](O)[C@]5(C)[C@@H](C7=CC(=O)OC7)CC[C@]65O)C4)O[C@@H]3C)O[C@@H]2C)C[C@H](O)[C@@H]1O`, the survival in experiment [7] is 0.667 (inactive). The AC50 is 166 nM (active) in experiment [8]; 95.9 nM (active) in experiment [9]; 241 nM (active) in [10]; 166 nM (active) in experiment [11]; 95.9 nM (active) in experiment [14]; 66.1 nM (active) in experiment [12].

As for `CCC(=O)NCC[C@@H]1CCc2ccc3c(c21)CCO3`, the compound was classed as inactive in [8], in experiment [9], in experiment [10], in [11], in [14] and in [12]. For the same compound, the call in experiment [13] was inactive.

Regarding `COc1cc([C@@H]2c3cc4c(cc3[C@H](O)[C@H]3COC(=O)[C@@H]23)OCO4)cc(OC)c1OC`, the AC50 in experiment [8] is 525 nM (active); in [10], 37.2 nM (active); in [11], 742 nM (active); in [12] it was 1050 nM (active). In addition, the IC50 in [13] is 934 nM (active).

In the case of `COc1cc(NS(C)(=O)=O)ccc1Nc1c2ccccc2nc2ccccc12`, the period change in experiment [2] is -0.215 h (inactive). Moreover, the inhibition in experiment [3] is -8% (inactive); in experiment [15] (at 0.5 µM), 1.68% (inactive) and -19.1% (inactive); in experiment [15] (measured here: combination with BGB IC40, at 0.05 µM) it was 17.9% and -5.14%; in [15] (setting [21]), 10% and -20.9%; in experiment [15] (measured here: combination with cisplatin, at 5 µM), 63.4% and 27.6%; in experiment [16] (at 0.5 µM), 3.39% (inactive) and -17.2% (inactive). In addition, the inhibition is 5.83% and -2.6% in [16] (measured here: combination with BGB at IC20, at 0.5 µM); 6.88% and -21.3% in experiment [16] (measured here: combination with cisplatin at IC20, at 0.5 µM); 43.4% (inactive) and 40.4% (inactive) in experiment [17] (at 0.5 µM); 27.5% and 21.1% in [17] (measured here: BGB combination, at 0.5 µM); 55% and 42.6% in experiment [17] (measured here: BGB combination, at 5 µM); 41.4% and 47.1% in experiment [17] (measured here: cisplatin combination, at 0.5 µM). The inhibition in experiment [17] (measured here: cisplatin combination, at 5 µM) was 67.1% and 66.9%; in experiment [18] (at 0.5 µM), -11.3% (inactive) and -37.4% (inactive); in experiment [18] (cisplatin combination, at 0.5 µM), -2.36% and -21.2%; in experiment [18] (cisplatin combination, at 5 µM) it was 23.7% and 15.2%; in experiment [18] (measured here: BGB IC40 combination 0.05 uM, at 0.05 µM) it was 53.7% and -12.4%; in experiment [18] (single agent, at 5 µM) it was 7.96% and 23.3%. For the same compound, the inhibition in experiment [19] (at 0.5 µM) was -1.22% (inactive) and -23% (inactive); in experiment [19] (cisplatin combo, at 5 µM) it was 58.3% and 44.1%; in experiment [19] (measured here: BGB IC40 combination, at 0.05 µM) it was -16.8% and -37.3%; in experiment [19] (setting [21]), 28.6% and 11.4%; in experiment [19] (single agent, at 5 µM), 29.4% and 2.77%; in experiment [20] (at 0.5 µM) it was 24% (inactive) and 17.8% (inactive). Further, the inhibition was 24.3% and 13.1% in experiment [20] (measured here: with BGB IC20 combination, at 0.5 µM); 23.8% and 20.2% in experiment [20] (measured here: with cisplatin IC20 combination, at 0.5 µM); 42.2% and 26.1% in [20] (single agent, at 0.05 µM); 82.1% and 75.5% in experiment [20] (single agent, at 5 µM). The fluorescence ratio (interference) in [4] was 0.9 (inactive). Further, the AC50 in experiment [8] was 934 nM (active); in experiment [11], 11800 nM (active); in [12], 16600 nM (active). In addition, the outcome in experiment [6] was inactive.

On to `COc1c(O)cc2c(c1O)[C@@H]1O[C@H](CO)[C@@H](O)[C@H](O)[C@H]1OC2=O`, for which the compound was called inactive in experiment [9], in experiment [10] and in [14].

In turn, `O=C(O)c1c2ccccc2cc2ccccc12` returned an inclusion score in experiment [1] of 2. In addition, the remaining activity in experiment [5] is 101% (inactive).

As for `CCCn1c(=O)c2[nH]c(C3CCCC3)nc2n(CCC)c1=O`, in experiment [1], the inclusion score stood at 2. In addition, the period change in experiment [2] was -0.025 h (inactive). Also, in [3], the inhibition is 0% (inactive). The fluorescence ratio (interference) in experiment [4] was 1 (inactive). For the same compound, in experiment [5], the remaining activity was 119% (inactive). Also, the compound was classed as inactive in experiment [6].

`CC[C@@]1(O)C[C@H](O[C@H]2C[C@H](N(C)C)[C@H](O[C@H]3C[C@H](O)[C@H](O[C@H]4CCC(=O)[C@H](C)O4)[C@H](C)O3)[C@H](C)O2)c2c(cc3c(c2O)C(=O)c2c(O)cccc2C3=O)[C@H]1C(=O)OC`: the AC50 is 14800 nM (active) in experiment [8], 469 nM (active) in [10], 14800 nM (active) in experiment [11] and 11800 nM (active) in [12].

On to `CC(=O)[C@H]1CC[C@H]2[C@@H]3CCC4=CC(=O)CC[C@]4(C)[C@H]3CC[C@]12C`, for which the period change in experiment [2] is 0.25 h (inactive). Moreover, in experiment [7], the survival is 8.58 (inactive). For the same compound, the inhibition in experiment [3] was -4% (inactive). Moreover, in experiment [4], the fluorescence ratio (interference) is 0.9 (inactive). Also, the AC50 in experiment [9] is 1870 nM (active). Also, in experiment [6], the compound was classed as inactive.

For `CC(C)C[C@H]1C(=O)N2CCC[C@H]2[C@]2(O)O[C@](NC(=O)[C@@H]3C=C4c5cccc6[nH]c(Br)c(c56)C[C@H]4N(C)C3)(C(C)C)C(=O)N12`, in experiment [2], the period change is 0.365 h (inactive). Moreover, the survival in [7] is 29.8 (inactive). In addition, the inhibition in experiment [3] was 2% (inactive). In addition, the fluorescence ratio (interference) in experiment [4] was 0.9 (inactive). For the same compound, in [5], the remaining activity is 93.8% (inactive). In [6], the compound was classed as inactive.

Take `CC(=O)NCCc1c[nH]c2ccc(O)cc12`: in [1], the inclusion score was determined as 2. In experiment [2], the period change is -0.07 h (inactive). Moreover, the inhibition in experiment [3] is 0% (inactive). In [4], the fluorescence ratio (interference) was 1 (inactive). The result in experiment [6] was inactive.
